The results in this text go back to PubChem BioAssay (NCATS).

Experiment [1] in a line: qHTS of pediatric cancer cell lines to identify multiple opportunities for drug repurposing: Primary screen for SJ-GBM2 cells (AID 1347091). Note: potency is the fitted concentration of half-maximal effect. The essentials:
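Viability measured as metabolically active cells via CellTiter-Glo luminescence following 48 hours of compound exposure, 11-point dilutions in confirmatory testing. 500-1,000 cells/well plated 5 hours before dosing; controls were DMSO and 2.3 µM bortezomib.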
On the technique in general: Quantitative high-throughput screening tests each substance at several concentrations.

A short description of experiment [2]: qHTS of pediatric cancer cell lines to identify multiple opportunities for drug repurposing: Primary screen for A673 cells (AID 1347092). Note: nearly all actives have a fitted effect of over 45% in size. Note: potency is the fitted concentration of half-maximal effect. The method, boiled down:
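Cell viability of A673 measured by CellTiter-Glo ATP luminescence after 48 hours compound exposure. Dilution series spanned 0.78 nM to 46 µM (MIPE, 11-point) or 0.59 nM to 46 µM (NPC, 8-point); bortezomib 2.3 uM positive control.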

Experiment [3] can be described thus: qHTS of pediatric cancer cell lines to identify multiple opportunities for drug repurposing: Primary screen for SK-N-MC cells (AID 1347093). Note: potency is the fitted concentration of half-maximal effect. The essentials: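 Metabolically active cells were quantified by ATP-dependent luminescence (CellTiter-Glo, 15 min at room temperature) following 48 h treatment. Cells had been plated at 500-1,000 per well and settled for 5 h beforehand.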

Experiment [4] in a line: qHTS of pediatric cancer cell lines to identify multiple opportunities for drug repurposing: Primary screen for BT-37 cells (AID 1347094). Note: potency is the fitted concentration of half-maximal effect. The method, boiled down: (§1)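 Viability was measured as metabolically active cells after 48 hours of treatment, read by CellTiter-Glo luminescence. Compounds were tested at multiple final concentrations, giving concentration-response curves.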

Experiment [5] in a line: qHTS of pediatric cancer cell lines to identify multiple opportunities for drug repurposing: Primary screen for NB-EBc1 cells (AID 1347095). Note: potency is the fitted concentration of half-maximal effect. The essentials: as §1
The nature of experiment [6]: qHTS of pediatric cancer cell lines to identify multiple opportunities for drug repurposing: Primary screen for U-2 OS cells (AID 1347096). Note: nearly all actives have a fitted effect of over 50% in size. The method, boiled down: (§2)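 Viability after 48 h compound treatment at 37C, 500-1,000 cells/well, read as ATP luminescence with CellTiter-Glo. Primary screens used 11-point (MIPE, 0.78 nM-46 µM) or 8-point (NPC, 0.59 nM-46 µM) final concentrations; follow-up screens used 11-point dilutions.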

A short description of experiment [7]: qHTS of pediatric cancer cell lines to identify multiple opportunities for drug repurposing: Primary screen for Saos-2 cells (AID 1347097). Note: nearly all actives have a fitted effect of over 40% in size. Note: potency is the fitted concentration of half-maximal effect. The essentials:
as §1

Experiment [8] in a line: qHTS of pediatric cancer cell lines to identify multiple opportunities for drug repurposing: Primary screen for SK-N-SH cells (AID 1347098). Note: nearly all actives have a fitted effect of over 65% in size. Note: potency is the fitted concentration of half-maximal effect. The method, boiled down: (§3)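 Cells (500-1,000/well) rested 5 h, then received compounds for 48 h; metabolically active cells were measured by CellTiter-Glo luminescence. Final concentrations spanned up to 46 µM (MIPE, 11-point) or 0.59 nM-46 µM (NPC, 8-point) in primary screens, 11-point in follow-ups.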

Experiment [9] in a line: qHTS of pediatric cancer cell lines to identify multiple opportunities for drug repurposing: Primary screen for LAN-5 cells (AID 1347100). Note: potency is the fitted concentration of half-maximal effect. The essentials:
as §2

Experiment [10] in a line: qHTS of pediatric cancer cell lines to identify multiple opportunities for drug repurposing: Primary screen for BT-12 cells (AID 1347101). Note: nearly all actives have a fitted effect of over 25% in size. Note: potency is the fitted concentration of half-maximal effect. The essentials:
as §3

The nature of experiment [11]: qHTS of pediatric cancer cell lines to identify multiple opportunities for drug repurposing: Primary screen for Rh18 cells (AID 1347102). Note: nearly all actives have a fitted effect of over 65% in size. The essentials: as §2
The nature of experiment [12]: qHTS of pediatric cancer cell lines to identify multiple opportunities for drug repurposing: Primary screen for OHS-50 cells (AID 1347103). Note: nearly all actives have a fitted effect of over 40% in size. Note: potency is the fitted concentration of half-maximal effect. The essentials:
as §3

The nature of experiment [13]: qHTS of pediatric cancer cell lines to identify multiple opportunities for drug repurposing: Primary screen for RD cells (AID 1347104). Note: nearly all actives have a fitted effect of over 55% in size. The method, boiled down:
as §1

The nature of experiment [14]: qHTS of pediatric cancer cell lines to identify multiple opportunities for drug repurposing: Primary screen for MG 63 (6-TG R) cells (AID 1347105). Note: nearly all actives have a fitted effect of over 50% in size. The essentials: as §1
Experiment [15] in a line: qHTS of pediatric cancer cell lines to identify multiple opportunities for drug repurposing: Primary screen for Rh30 cells (AID 1347107). Note: series mostly up to about 46 µM; nearly all actives have a fitted effect of over 75% in size. The essentials:
as §2

The nature of experiment [16]: qHTS of pediatric cancer cell lines to identify multiple opportunities for drug repurposing: Primary screen for Rh41 cells (AID 1347108). Note: nearly all actives have a fitted effect of over 70% in size. Note: potency is the fitted concentration of half-maximal effect. The method, boiled down:
as §1

Experiment [17] is described as follows: qHTS of pediatric cancer cell lines to identify multiple opportunities for drug repurposing: Primary screen for NB1643 cells (AID 1347099). Note: nearly all actives have a fitted effect of over 50% in size. Note: potency is the fitted concentration of half-maximal effect. The essentials:
as §1

Experiment [18] in a line: qHTS of pediatric cancer cell lines to identify multiple opportunities for drug repurposing: Primary screen for control Hh wild type fibroblast cells (AID 1347106).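 Note: series mostly up to about 46 µM; a drop in luminescence marks cytotoxicity and a rise apparent proliferation; nearly all actives have a fitted effect of over 55% in size.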 The method, boiled down: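 Cells (500-1,000/well) in growth media were settled 5 h at 37 degrees C, then given compounds for 48 h. Viability was read as CellTiter-Glo luminescence. Primary runs used MIPE at 11 points (0.78 nM-46 µM) and NPC at 8 points (0.59 nM-46 µM); follow-ups used 11 points.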

The nature of experiment [19]: qHTS of pediatric cancer cell lines to identify multiple opportunities for drug repurposing: Confirmatory screen for A673 cells (AID 1347110).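 Note: potency is the fitted concentration of half-maximal effect; cells exposed to compound for 48 h before the viability read; nearly all actives have a fitted effect of over 65% in size.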 The essentials:
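Viability was read as ATP luminescence (CellTiter-Glo) after 48 h of compound exposure at 37 C in A673 cells seeded at 500-1,000/well. Titrations reached 46 uM final, with 11 points in the confirmatory screen. Concentration-response curves were fitted directly.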

Inconclusive results are not listed. The source made the active and inactive calls. Calls come from the whole dose curve; as a rule, active = well fitted curve in the direction sought with a large enough effect; inconclusive = small, poorly fitted or top-dose-only effect, or another doubt; inactive = no such curve, though single readings can be large; an effect the other way counts as inactive or inconclusive.

As to `COC(C)(C)CCCC(C)C/C=C/C(C)=C/C(=O)OC(C)C` (centres undefined), the Potency entry in experiment [1], in experiment [2], in [3], in [4], in [5] and in experiment [6] was “inactive” each time. The Potency entry in experiment [7], in experiment [8], in experiment [9], in experiment [10], in experiment [11] and in experiment [12] was “inactive” throughout. The Potency entry in experiment [13], in [14], in [15] and in experiment [16] was “inactive” in each case.

Regarding `CC(C)NCC(O)c1ccc([N+](=O)[O-])cc1` (centres undefined), the Potency result in experiment [1], in experiment [2], in experiment [3], in experiment [4], in experiment [5] and in experiment [6] was “inactive” in each case. In addition, the Potency entry in experiment [7], in experiment [8], in experiment [17], in [9], in experiment [10] and in [11] was “inactive” each time. In addition, the Potency entry in experiment [12], in experiment [13], in [14], in [15] and in experiment [16] was “inactive” throughout.

On to `COc1ccc(N(C(=O)Oc2c(C)cccc2C)c2ccnc(Nc3ccc(N4CCN(C)CC4)cc3)n2)c(OC)c1`, for which the Potency in experiment [1] is 8330 nM (active); in experiment [2] it was 935 nM (active); in experiment [3], 1320 nM (active); in experiment [4], 15300 nM (active); in [5] it was 8330 nM (active); in [8], 242 nM (active). Further, the results for the Potency in experiment [9] and in [12] were 1480 nM (active) and 9680 nM (active), respectively. Also, the Potency entry in [6], in experiment [11], in experiment [15] and in experiment [16] was “inactive” each time.

`COC(=O)c1cncn1C(C)c1ccccc1` (centres undefined): the Potency entry in experiment [1], in experiment [2], in experiment [3], in experiment [4], in experiment [5] and in [6] was “inactive” in each case. The Potency entry in experiment [8], in experiment [9], in experiment [10], in [11], in [12] and in experiment [13] was “inactive” each time. Further, the Potency result in experiment [18], in experiment [15] and in experiment [16] was “inactive” throughout.

As for `CCOCCOC(C)=O`, the Potency result in experiment [1], in experiment [2], in experiment [3], in experiment [4], in experiment [5] and in experiment [6] was “inactive” in each case. For the same compound, the Potency entry in experiment [7], in experiment [8], in [17], in experiment [9], in experiment [11] and in [12] was “inactive” in each case. The Potency result in experiment [13], in experiment [14], in experiment [18], in experiment [15] and in [16] was “inactive” throughout.

With `CC(C)N(CCNC(=O)CN1CCCC1=O)C(C)C`, the Potency entry in experiment [1], in [2], in experiment [3], in experiment [4], in experiment [5] and in experiment [6] was “inactive” each time. In addition, the Potency result in [7], in experiment [8], in experiment [17], in [9], in [10] and in [11] was “inactive” each time. For the same compound, the Potency result in [12], in experiment [13], in experiment [14], in experiment [15] and in experiment [16] was “inactive” throughout.

With `O=C(O)COc1nc(Cl)c(Cl)cc1Cl`, the Potency entry in experiment [1], in [2], in experiment [4], in experiment [5], in experiment [6] and in experiment [8] was “inactive” throughout. Besides, the Potency entry in experiment [9], in experiment [11], in [12], in experiment [13], in experiment [14] and in experiment [18] was “inactive” each time. Also, the Potency entry in experiment [15] and in experiment [16] was “inactive” throughout. The Potency in [3] was 1 nM (active); in [7], 1 nM (active); in experiment [19], 2180 nM (active).

As to `C[C@]12COC(=O)C[C@@H]1CC[C@@H]1[C@H]2CC[C@@]2(C)[C@H]1CC[C@]2(C)O`, the Potency entry in experiment [1], in experiment [2], in experiment [3], in [4], in [5] and in [6] was “inactive” in each case. For the same compound, the Potency entry in experiment [7], in experiment [8], in [17], in [9], in experiment [10] and in experiment [11] was “inactive” throughout. Further, the Potency entry in [12], in [13], in experiment [18], in [15] and in [16] was “inactive” throughout.

For the compound `CC[N+]1(CCOC(=O)C(O)(c2ccccc2)c2ccccc2)CCCCC1`, the Potency entry in [1], in experiment [2], in experiment [3], in experiment [4], in experiment [5] and in experiment [6] was “inactive” in each case. Moreover, the Potency entry in [7], in [8], in [9], in experiment [10], in experiment [11] and in [12] was “inactive” each time. For the same compound, the Potency result in experiment [13], in experiment [14], in experiment [18], in experiment [15] and in [16] was “inactive” each time.

As for `COCC1(CO)C(=O)C2CCN1CC2` (centres undefined), the Potency is 2090 nM (active) in experiment [1]; 2350 nM (active) in experiment [2]; 1180 nM (active) in experiment [3]; 264 nM (active) in [5]; 8330 nM (active) in experiment [7]; 1080 nM (active) in experiment [8]. The Potency was 5900 nM (active) in experiment [17]; 833 nM (active) in [9]; 21700 nM (active) in experiment [10]; 3850 nM (active) in experiment [12]; 20900 nM (active) in experiment [16]. Further, the Potency entry in experiment [6], in experiment [11] and in experiment [13] was “inactive” in each case.

As for `OCCCBr`, the Potency result in experiment [1], in experiment [2], in experiment [3], in experiment [4], in [5] and in experiment [6] was “inactive” in each case. For the same compound, the Potency result in experiment [7], in experiment [8], in experiment [17], in experiment [9], in experiment [10] and in experiment [11] was “inactive” throughout. The Potency result in experiment [12], in [13], in [14], in experiment [15] and in [16] was “inactive” each time.

On to `CC(C)(C)NC[C@H](O)c1ccc(O)cc1Cl`, for which the Potency entry in experiment [1], in experiment [2], in [3], in experiment [4], in experiment [5] and in [6] was “inactive” in each case. The Potency entry in [7], in experiment [8], in experiment [17], in experiment [9], in [10] and in [11] was “inactive” throughout. Moreover, the Potency entry in [12], in [13], in [14], in experiment [18], in experiment [15] and in experiment [16] was “inactive” each time.
